From PubChem BioAssay
In the library only some 3.4% were active in any assay of this set; here they are far more common.
HTT ATP protect: qHTS Multiplex Assay to Identify Dual Action Probes in a Cell Model of Huntington: Cytoprotection (ATP). Potency, µM (doses to about 56.4 µM), actives largely listed as activators. PC12 HTT-Q103 induced, cytoprotection, ATP luminescence, 40 h. actives 0.14% (n = 230,000); also: nearly all actives have a fitted effect of over 45% in size
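PC12 cells with ecdysone-inducible HTT exon 1 Q103-GFP, induced with 100 nM tebufenozide and co-treated with library compounds in a dose series (1536-well, 1500 cells/well). Cytoprotection read as ATP content by ATPlite luminescence.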
NPSR antag: qHTS Assay for Antagonists of the Neuropeptide S Receptor: cAMP Signal Transduction; CHO-NPSR cells, cAMP TR-FRET, antagonist mode; actives 1% (n = 220,000); AID 1461, 2008; Potency, µM (top dose mostly 38.3 µM), actives largely listed as inhibitors; Q6W5P4; also: nearly all actives have a fitted effect of over 50% in size
Target sequence (Q6W5P4 whole entry, looked up): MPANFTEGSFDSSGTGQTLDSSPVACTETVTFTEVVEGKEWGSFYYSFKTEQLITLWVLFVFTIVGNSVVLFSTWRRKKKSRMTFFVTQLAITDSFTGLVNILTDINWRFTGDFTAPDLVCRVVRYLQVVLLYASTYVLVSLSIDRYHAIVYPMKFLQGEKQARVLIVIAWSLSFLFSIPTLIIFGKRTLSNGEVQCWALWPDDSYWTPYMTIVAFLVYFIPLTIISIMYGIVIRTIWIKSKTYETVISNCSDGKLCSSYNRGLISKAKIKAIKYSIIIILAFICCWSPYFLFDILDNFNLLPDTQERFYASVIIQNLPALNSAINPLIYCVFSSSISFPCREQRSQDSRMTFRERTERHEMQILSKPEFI
PNC inhibitor: High Content Assay for Compounds that inhibit the Assembly of the Perinucleolar Compartment | PC3M PTB-GFP, PNC prevalence imaging, 16 h; active compounds read low | activity change (PNC), negative = inhibition, % at 10 µM | actives 3.1% (n = 140,000);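 active = readout at or below -70, meaning at least 70% loss of cells showing the perinucleolar compartment, a nuclear body marking cancer cells; inconclusive = readout between -30 and a set limit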
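Read-out is percentage of cells bearing a perinucleolar compartment, from automated 20x imaging of fixed, Hoechst-stained PC3M PTB-GFP cells. Cells were seeded 4 h, then exposed 16 h to compound (23 nl of library stock) in duplicate plates.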
HttQ103 aggreg: qHTS Multiplex Assay to Identify Dual Action Probes in a Cell Model of Huntington: Aggregate Formation (GFP). PC12 HttQ103-GFP aggregates, Acumen cytometry, 40 h. Potency, µM (series often up to 46.1 µM), usual class: inhibitors. actives 1.1% (n = 220,000). AID 1688, 2009; also: nearly all actives have a fitted effect of over 60% in size
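Read-out: GFP aggregate count by laser scanning cytometer (488 nm excitation, 500-530 nm emission, 1–25 µm objects >6 SD above background). Cells: PC12, inducible HTTex1-Q103-GFP, 100 nM tebufenozide; compounds titrated.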
IMPase Li inh: qHTS Assay for Identifying the Cell-Membrane Permeable IMPase Inhibitors: Potentiation with Lithium | CHO-M1 cells, IP1 TR-FRET (IP-One), carbachol + lithium | Potency, µM (series often up to 59.4 µM), actives largely listed as inhibitors | actives 0.35% (n = 210,000);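 also: IP1 builds up when IMPase is blocked and the TR-FRET signal falls; nearly all actives have a fitted effect of over 50% in size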
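Readout is a homogeneous TR-FRET IP1 immunoassay (Ex 320, Em 665 and 620), where raised cytosolic IP1 lowers signal. Cells were CHO-M1 treated 30 min at 37C with test compounds plus a little lithium; AC50 values came from Hill-equation fitting.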
IMPase cell inh: qHTS Assay for Identifying the Cell-Membrane Permeable IMPase Inhibitors; Inositol monophosphatase 1 (Rattus norvegicus), P97697; CHO-M1 cells, IP1 accumulation, HTRF TR-FRET ratio; 120,000 tested, under 10 active; inhibition (IP1 accumulation), % at 46.1 µM; AID 901, 2007; active = well fitted curve in the direction sought with a large enough effect in the signal ratio, not every such curve was filed as active; inconclusive = small, poorly fitted or top-dose-only effect, or a change in a side signal; inactive = no such curve, though single readings can be large or run the other way; the % refers to the signal ratio;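 also: cells stimulated with carbachol in lithium chloride buffer; higher means more IMPase inhibition seen as more IP1 and lower FRET ratio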
Target sequence (P97697 whole entry, looked up): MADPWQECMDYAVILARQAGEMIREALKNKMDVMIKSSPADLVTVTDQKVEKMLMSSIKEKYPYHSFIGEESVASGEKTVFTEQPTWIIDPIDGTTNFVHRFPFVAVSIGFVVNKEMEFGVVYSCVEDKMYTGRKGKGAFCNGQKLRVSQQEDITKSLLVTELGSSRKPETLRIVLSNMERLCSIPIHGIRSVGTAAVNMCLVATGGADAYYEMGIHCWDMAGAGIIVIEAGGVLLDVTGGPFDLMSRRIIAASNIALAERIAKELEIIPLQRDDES
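CHO-M1 cells (CHO stably expressing M1 receptor), compound up to 46 uM final, stimulated with carbachol (50 uM as added) in buffer with 50mM LiCl, pH 7.4, 30 min at 37C. Cytosolic IP1 read by TR-FRET; AC50 from Hill fits.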
Hits are given with their value; - = inactive; ? = inconclusive; . = no result shown; [ ] = another dose, or the depositor's remark. Unless noted, calls follow the shape of the dose curve; as a rule, active = well fitted curve in the direction sought with a large enough effect; inconclusive = small, poorly fitted or top-dose-only effect, or another doubt; inactive = no such curve, though single readings can be large; an effect the other way counts as inactive or inconclusive.

SMILES	HTT ATP protect	NPSR antag	PNC inhibitor	HttQ103 aggreg	IMPase Li inh	IMPase cell inh
N#Cc1c(-c2ccccc2Cl)cc(-c2ccccc2)[nH]c1=S	-[1.9 µM]	-	.	-[9.22 µM]	-	.
CCOc1cc(/C=N\NC(N)=O)cc(Br)c1OC(C)C	.	-	-97	-	-	.
CCN(CC)CCOCCOC(=O)C(CC)(CC)c1ccccc1 (tested in a mixture with another compound)	-	.	.	-	.	.
COc1cccc2cc(C(=O)NC(C)C3CCCO3)c(=O)oc12 (stereo not drawn)	-[10 µM]	-	-87	-	-	-[1.84 µM]
CCN(CC)CCN(C(=O)c1ccc(S(=O)(=O)N2CCCCC2)cc1)c1nc2cc3c(cc2s1)OCO3	.	10µM	.	?	-	.
CC(C)CN1CCCC2(CCN(C(=O)c3ccco3)CC2)C1	-	.	.	.	-	.
CC1=NN(c2ccccc2)C(=O)/C1=C\c1ccc(Br)s1	-[10 µM]	-	-	0.71µM	-	.
O=C(Nc1cccc(F)c1)N1CC2(CCN(C(=O)c3cc(C(F)(F)F)cc(C(F)(F)F)c3)CC2)C1	-	.	.	.	-	.
Cc1cccnc1Nc1nc(-c2ccc(O)cc2O)cs1	-	-	-	-	.	-
O=C(/C=C/c1ccccc1)OC1CC(O)C2(O)C=CO[C@@H](OC3OC(CO)C(O)C(O)C3O)C12 (stereo partly drawn)	-	.	.	.	-	.
Cc1ccc(NC(=O)CN2c3cccc4cccc(c34)S2(=O)=O)cc1S(=O)(=O)N1CCOCC1	-[10 µM]	-	-	-	-	.
O=C(/C(=C/O)N=Nc1ccc(Cl)cc1)c1ccncc1	-	?	-	?	-	-
CC(C)c1nc2oc3c(NCCO)ncnc3c2c2c1COC(C)(C)C2	-[10 µM]	-	.	-[9.22 µM]	.	.
CCn1c(SCC(=O)O)nnc1-c1ccccc1	-	-	-96	-	-	-
COc1ccc(CN(C)C(=O)CCl)cc1	?	-	.	13µM	-	.
COc1ccccc1C(=O)NCc1ccccc1	-[10 µM]	-	-114	-	-	-
CCCC(=O)NC(c1cccs1)c1cc(Cl)c2cccnc2c1O (stereo not drawn)	-[10 µM]	?	.	-[9.22 µM]	-	.
Cc1nn(-c2ccccc2)c(C)c1NC(=O)COc1ccc(C#N)cc1	.	-	-80	-	-	.
O=c1c2ccccc2nc(-c2ccc([N+](=O)[O-])cc2)n1O	-	-	.	?	-	.
Cc1ccc(-c2ccc(C(=O)Nc3cccc(F)c3)o2)c2ccccc12	.	-	-	22µM	-	.
CC(C)(C)OC(=O)N1CCC(C(=O)N[C@@H](Cc2ccccc2)C(=O)O)(c2ccccc2)CC1	.	-	-	-	-	.
CCN(CC(=O)NCc1cccs1)S(=O)(=O)c1cccc(C(C)=O)c1	-	-	-83.0	-	-	-
COc1cc(NC(=O)c2cc3c(=O)n(C)c4ccccc4c3n2C)cc(OC)c1OC	-	-	-	-	3.55µM	?
CC1(C)OCC([C@H](O)C2=CCCCC2=O)CO1	-	.	.	.	-	.
O=C(O)/C=C/C(=O)c1ccc2c(c1)NC(=O)CO2	0.2µM	-	.	-	-	.
SMILES	HTT ATP protect	NPSR antag	PNC inhibitor	HttQ103 aggreg	IMPase Li inh	IMPase cell inh
Fc1ccccc1CNC(=S)Nc1cccc(C(F)(F)F)c1	-[10 µM]	-	-	?	-	-
COc1ccc2nc(SCC(=O)Nc3cc(C)on3)[nH]c2c1	-	-	-97	-[9.22 µM]	-	-
COc1ccc(COc2ccsc2C(=O)Nc2ccc(Cl)cc2)cc1	-[10 µM]	-	-86	-	-	-[1.84 µM]
CCC(=O)NC(=S)Nc1ccc(-c2nc3ccc(C)cc3s2)cc1	-[10 µM]	-	-	-	.	-
COc1ccc(-c2n[nH]c(C(F)(F)F)c2-c2cc3ccccc3o2)c(O)c1	-[10 µM]	-	-	3.5µM	.	-
COc1cccc2cc(C(=O)NCC3CCCO3)c(=O)oc12 (stereo not drawn)	-[0.074 µM]	-	?	-	-	-
CCC(=O)/C=C1/Sc2ccc(OC)cc2N1CC	-	-	-	-	-	-
O=C(/C(=C/c1ccc(Cl)cc1)c1nc2ccccc2[nH]1)c1ccccc1	-	?	?	5µM	-	-
Cc1ccc(S(=O)(=O)Nc2ccc3nc(C)sc3c2)cc1	-	-	?	14µM	-	?
COC(=O)COc1cccc(NC(=O)c2cccs2)c1	-[0.074 µM]	-	-118.1	-	-	-
CCc1nnc(NC(=O)CSc2nnc(-c3ccccc3O)n2CC)s1	-	-	-	-	-	-
O=C(O)/C=C/C(=O)OC1CC2CCC1C2 (stereo not drawn)	-[10 µM]	-	.	-[9.22 µM]	.	.
O=C(O)c1ccc(NCc2ccncc2)cc1	-	-	-	-	-	-
CCOC(=O)N/N=C1/C[C@@H](O)[C@@H](O)[C@@H]2[C@@H]3C(=O)N(C4CCCCC4)C(=O)[C@H]3CC[C@@H]12	-[10 µM]	.	.	.	.	.
Cc1cc(C)c(O)c(-c2cc(C(=O)Nc3ccc(S(=O)(=O)N4CCOCC4)cc3)[nH]n2)c1	-[0.074 µM]	13µM	-	20µM	-	-
C=Cc1c(C)c2cc3nc(cc4[nH]c(cc5nc(cc1[nH]2)C(C)=C5CCC(=O)O)c(CCC(=O)OC)c4C)[C@@]1(C)C3=CC=C(C(=O)OC)[C@H]1C(=O)OC (tested in a mixture with another compound)	-	.	.	-	-	-
CCOc1ccc2nc(SCCNS(=O)(=O)c3ccccc3)sc2c1	-[10 µM]	-	-113	-	-	.
COCC(=O)Nc1ccc(S(=O)(=O)NCCc2ccccc2)cc1	-	-	-107	-	-	-
CCOc1ccc(CSC2=NCCN2)cc1Cl	-[10 µM]	-	-	-	-	-
COc1ccc(-c2cc(N)n(S(=O)(=O)c3ccc(C)cc3)n2)c(OC)c1	-	-	-91	-	-	-
COC(=O)c1c(NC(=O)c2ccco2)sc(C)c1C	-	-	-80.7	-	-	-
CCOC(=O)C1=C(SCC)c2cc3c(n2C1=O)CCCC3	-[10 µM]	13µM	-	-	-	-
CSc1nc(Cl)c(C#N)c(-c2ccc(C)cc2)n1	-	-	?	-	?	-
O=C(NC1CC1)C1CCCN1C(=O)NC1CCCCC1 (stereo not drawn)	-	-	.	-	-	.
CS(=O)(=O)Nc1ccccc1C(=O)Nc1cccc(Cl)c1	-[10 µM]	-	-	11µM	-	-
CC(C)=CCC/C(C)=C/CO/N=C1/C[C@@H](O)[C@@H](O)[C@@H]2[C@@H]3C(=O)N(C4CCCCC4)C(=O)[C@H]3CC[C@@H]12	-[10 µM]	.	.	.	.	.
CCn1c(CNC(=O)c2cccs2)n[nH]c1=S	.	-	-109	-	-	.
O=C(NNC(=O)c1cc2cc3ccccc3nc2s1)c1cccc(C(F)(F)F)c1	-	-	-	-	-	-
